Here are results for 67 compounds from the antibiotic and cytotoxicity screens of Wong et al. (2023).

Among all 39,000 compounds or so, about 3,300 (8.5%) were called active. What follows is part of a selection rich in actives, with near analogues and random picks from the rest.

The test system of the assay is HepG2. The assay is described as follows: cytotoxicity call (relative viability < 0.9). The note with it: 10 µM.
Turning to `C[C@H](CO)N1C[C@H](C)[C@@H](CN(C)Cc2ccc(C(=O)O)cc2)OCc2ccccc2-c2c(n(C)c3ccccc23)C1=O`, the cytotoxicity call is “inactive”. Then `Cc1noc(C)c1S(=O)(=O)Nc1ccc2c(c1)C(=O)N([C@H](C)CO)C[C@@H](C)[C@@H](CN(C)S(=O)(=O)c1cn(C)cn1)OCCCC[C@@H](C)O2`, with “inactive”; and `C[C@H]1CCCCO[C@@H](CN(C)CC2CCCCC2)[C@@H](C)CN([C@@H](C)CO)C(=O)c2cc(NC(=O)C3CCCCC3)ccc2O1`, with “inactive”. As for `C[C@@H]1CN([C@@H](C)CO)C(=O)c2cc(NC(=O)Cc3ccccc3)ccc2O[C@@H](C)CCCCO[C@@H]1CN(C)C(=O)CCC(F)(F)F`, the entry is “inactive”; as for `CS(=O)(=O)CCNCc1nc(-c2ccc3ncnc(Nc4ccc(OCc5cccc(F)c5)c(Cl)c4)c3c2)cs1`, “inactive”; as for `Cc1noc(C)c1NC(=O)N(C)C[C@H]1Oc2ccc(NS(=O)(=O)c3ccccc3)cc2CC(=O)N([C@@H](C)CO)C[C@@H]1C`, “inactive”. Regarding `CN(C)c1ccc(C(=C2C=CC(=[N+](C)C)C=C2)c2ccc(N(C)C)cc2)cc1.[Cl-]`, the cytotoxicity call is “active”.

As to `C[C@H](CO)N1C[C@H](C)[C@@H](CN(C)S(=O)(=O)c2ccccc2)OCCCC[C@H](C)Oc2ccc(NC(=O)Nc3ccc(F)cc3)cc2C1=O`, the cytotoxicity call was “inactive”.

Turning to `C[C@@H]1CN([C@@H](C)CO)C(=O)Cc2cc(NC(=O)c3ccncc3)ccc2O[C@H]1CN(C)S(=O)(=O)c1ccc(F)cc1`, the cytotoxicity call is “inactive”. `Cc1noc(C)c1S(=O)(=O)Nc1ccc2c(c1)CC(=O)N([C@@H](C)CO)C[C@@H](C)[C@H](CN(C)S(=O)(=O)c1cccs1)O2`: the cytotoxicity call was “inactive”. On to `C[C@@H]1CN([C@@H](C)CO)C(=O)c2cccc(NC(=O)c3ccncc3)c2O[C@@H]1CN(C)Cc1ccc(Oc2ccccc2)cc1`, for which the cytotoxicity call was “inactive”. On to `Cn1c(=O)cc(N2CCCC(N)C2)n(Cc2ccccc2C#N)c1=O.O=C(O)c1ccccc1` (configuration not stated), for which the cytotoxicity call is “active”. Then `C[C@@H]1CN([C@@H](C)CO)C(=O)Cc2cc(NC(=O)Nc3ccc4c(c3)OCO4)ccc2O[C@H]1CN(C)Cc1ccc(Cl)c(Cl)c1`, with “active”. `C[C@@H]1CCCCO[C@@H](CN(C)C(=O)Nc2ccc3c(c2)OCO3)[C@@H](C)CN([C@@H](C)CO)C(=O)c2cc(NC(=O)CCC(F)(F)F)ccc2O1`: the cytotoxicity call was “inactive”. `C[C@H]1CN([C@@H](C)CO)C(=O)c2cccc(NC(=O)c3ccncc3)c2O[C@H]1CN(C)Cc1ccc(-c2ccccc2)cc1`: the cytotoxicity call is “inactive”. Then `COc1cc2nccc(Oc3ccc(NC(=O)c4cn(C(C)C)c(=O)n(-c5ccc(F)cc5)c4=O)cc3F)c2cc1OC`, with “active”; and `COc1ccc(C=CC(=O)c2cc(O)ccc2O)cc1`, with “active”; and `C[C@H](CO)N1C[C@H](C)[C@H](CN(C)S(C)(=O)=O)Oc2ccc(NC(=O)CCC(F)(F)F)cc2CC1=O`, with “inactive”. As for `C[C@@H]1CCCCO[C@@H](CN(C)C(=O)Nc2ccc(C(F)(F)F)cc2)[C@H](C)CN([C@H](C)CO)C(=O)c2cc(NC(=O)Cc3ccccc3)ccc2O1`, the entry is “active”; as for `C[C@H](CCC(=O)NCCS(=O)(=O)O)[C@H]1CC[C@H]2[C@@H]3[C@H](O)C[C@@H]4C[C@H](O)CC[C@]4(C)[C@H]3C[C@H](O)[C@]12C`, “inactive”; as for `C=CC[C@H](CC(=O)N(CCO)Cc1ccccc1)C(=O)N[C@H](COC(=O)[C@H](CC=C)CC(=O)OC(C)(C)C)Cc1c[nH]c2ccccc12`, “inactive”. With `CN1CCN(C(=O)[C@H]2[C@H](CO)[C@H]3Cn4c(cccc4=O)[C@@H]2N3S(=O)(=O)c2ccccc2F)CC1`, the cytotoxicity call is “inactive”. In the case of `COC1=C(N)C(=O)c2nc(-c3nc(C(=O)O)c(C)c(-c4ccc(OC)c(OC)c4O)c3N)ccc2C1=O`, the cytotoxicity call is “active”. As for `Cc1noc(C)c1S(=O)(=O)Nc1ccc2c(c1)CC(=O)N([C@H](C)CO)C[C@H](C)[C@H](CN(C)Cc1ccc(Oc3ccccc3)cc1)O2`, the entry is “inactive”. Then `C[C@H](CO)N1C[C@H](C)[C@H](CN(C)C(=O)Nc2ccc(F)cc2)OCCCC[C@H](C)Oc2ccc(NC(=O)NC3CCCCC3)cc2C1=O`, with “inactive”. As for `Cc1ccc(S(=O)(=O)N[C@H]2C=C[C@@H](CC(=O)NCCN3CCCCC3)O[C@@H]2CO)cc1`, the entry is “inactive”; as for `O=C(N[C@@H]1CC=CC[C@H](CC(=O)N(CCO)Cc2ccccc2)C(=O)N[C@@H](Cc2ccccc2)COC1=O)OCC1c2ccccc2-c2ccccc21`, “inactive”; as for `C[C@H](CO)N1C[C@H](C)[C@H](CN(C)C(=O)Nc2ccccc2)OCCCC[C@H](C)Oc2ccc(NC(=O)c3ccccc3)cc2C1=O`, “inactive”. In the case of `Cc1ccc(S(=O)(=O)N(C)C[C@@H]2OCCCC[C@@H](C)Oc3ccc(NC(=O)Nc4c(C)noc4C)cc3C(=O)N([C@@H](C)CO)C[C@@H]2C)cc1`, the cytotoxicity call is “inactive”.

With `COc1ccccc1CN(C)C[C@H]1OCc2ccccc2-c2c(n(C)c3ccccc23)C(=O)N([C@@H](C)CO)C[C@@H]1C`, the cytotoxicity call is “inactive”. As to `O=C(Nc1cc(Cl)ccc1Cl)c1cc(Cl)ccc1NS(=O)(=O)c1ccc(Cl)c([N+](=O)[O-])c1`, the cytotoxicity call is “active”.

For `C[C@H]1CN([C@@H](C)CO)C(=O)Cc2cc(NC(=O)CCCCCC(=O)Nc3ccccc3N)ccc2O[C@H]1CN(C)Cc1ccc(Oc2ccccc2)cc1`, the cytotoxicity call is “inactive”. Then `Cc1noc(C)c1S(=O)(=O)Nc1cccc2c1O[C@H](CN(C)Cc1ccc(-c3ccccc3)cc1)[C@H](C)CN([C@@H](C)CO)C2=O`, with “inactive”.

Consider `COc1ccc(S(=O)(=O)Nc2cccc3c2O[C@@H](CN(C)Cc2ccc(Oc4ccccc4)cc2)[C@@H](C)CN([C@@H](C)CO)C3=O)cc1`, for which the cytotoxicity call is “inactive”.

For `O=C(Nc1ccc2c(c1)[C@H]1C[C@H](CC(=O)N3CCc4ccccc4C3)O[C@@H](CO)[C@H]1O2)C1CCOCC1`, the cytotoxicity call was “inactive”. As for `C[C@H]1CN([C@@H](C)CO)C(=O)c2cccc(NC(=O)c3cnccn3)c2O[C@H]1CN(C)C(=O)Nc1ccc2c(c1)OCO2`, the entry is “inactive”; as for `C[C@H]1CN([C@@H](C)CO)C(=O)c2cccc(NC(=O)Nc3ccccc3)c2O[C@@H]1CN(C)C(=O)Nc1cccc2ccccc12`, “inactive”; as for `C[C@H](CO)N1C[C@H](C)[C@@H](CN(C)C(=O)Cc2ccccc2)OCCCC[C@H](C)Oc2ccc(NS(=O)(=O)c3cccs3)cc2C1=O`, “inactive”. With `COC(=O)C1=C(C)NC(C)=C(C(=O)OC)C1c1ccccc1[N+](=O)[O-]`, the cytotoxicity call was “inactive”. As for `Cc1ccc(S(=O)(=O)N(C)C[C@H]2OCCCC[C@H](C)Oc3ccc(NS(=O)(=O)c4ccc(Cl)cc4)cc3C(=O)N([C@@H](C)CO)C[C@@H]2C)cc1`, the entry is “active”; as for `O=S1(=O)[C@@H]2C[C@H]3C=CC2(CN1C1CC1)O3`, “inactive”; as for `COc1ccc(NC(=O)Nc2ccc3c(c2)C(=O)N([C@H](C)CO)C[C@@H](C)[C@H](CN(C)S(=O)(=O)c2ccc(F)cc2)OCCCC[C@H](C)O3)cc1`, “active”.

Regarding `C[C@H](CO)N1C[C@H](C)[C@H](CN(C)C(=O)Nc2ccccc2)OCCCC[C@H](C)Oc2ccc(NC(=O)CCC(F)(F)F)cc2C1=O`, the cytotoxicity call is “inactive”. Then `C[C@@H]1CCCCO[C@@H](CN(C)C)[C@H](C)CN([C@H](C)CO)C(=O)c2cc(NC(=O)CCCCCC(=O)Nc3ccccc3N)ccc2O1`, with “inactive”; and `C[C@@H]1CN([C@@H](C)CO)C(=O)c2cc(NC(=O)Nc3ccc(C(F)(F)F)cc3)ccc2O[C@@H]1CN(C)Cc1ccc(C(=O)O)cc1`, with “inactive”; and `COc1ccc(CN(C)C[C@H]2Oc3c(NS(C)(=O)=O)cccc3C(=O)N([C@@H](C)CO)C[C@H]2C)cc1`, with “inactive”. As for `O=C(C[C@@H]1C=C[C@H](NC(=O)CN2CCOCC2)[C@@H](CO)O1)NCc1cccc(F)c1`, the entry is “inactive”; as for `C[C@@H]1CCCCO[C@@H](CN(C)Cc2ccc(C(F)(F)F)cc2)[C@H](C)CN([C@@H](C)CO)C(=O)c2cc(NC(=O)Nc3ccc(C(F)(F)F)cc3)ccc2O1`, “inactive”; as for `C[C@H](CO)N1C[C@H](C)[C@@H](CN(C)Cc2ccc(C(=O)Nc3ccccc3N)cc2)Oc2c(NC(=O)Nc3ccc4c(c3)OCO4)cccc2C1=O`, “inactive”. As for `C[C@@H]1CCCCO[C@@H](CN(C)S(=O)(=O)c2ccccc2)[C@H](C)CN([C@H](C)CO)C(=O)c2cc(NC(=O)Nc3cccc4ccccc34)ccc2O1`, the entry is “inactive”; as for `C[C@H]1CN([C@@H](C)CO)C(=O)c2cccc(NC(=O)c3ccc(-c4nccs4)cc3)c2O[C@H]1CN(C)S(C)(=O)=O`, “inactive”; as for `C=CCNC(=O)[C@H]1[C@@H]2C(=O)O[C@@H](c3ccccc3)[C@@H](c3ccccc3)N2[C@@H](c2ccccc2OCCO)[C@]12C(=O)Nc1ccc(C#CC3=CCCCC3)cc12`, “inactive”.

In the case of `C[C@@H]1CN([C@H](C)CO)C(=O)c2c(c3ccccc3n2C)-c2ccccc2CO[C@H]1CN(C)C(=O)Nc1cccc(Cl)c1Cl`, the cytotoxicity call is “inactive”. Turning to `C[C@@H]1CCCCO[C@H](CN(C)C(=O)Nc2ccc(C(F)(F)F)cc2)[C@H](C)CN([C@H](C)CO)C(=O)c2cc(NC(=O)Nc3ccccc3)ccc2O1`, the cytotoxicity call was “inactive”.

`Cc1noc(C)c1S(=O)(=O)N(C)C[C@@H]1Oc2ccc(NS(=O)(=O)c3cn(C)cn3)cc2CC(=O)N([C@@H](C)CO)C[C@H]1C`: the cytotoxicity call is “inactive”. Then `COc1ccc(S(=O)(=O)Nc2cccc3c2O[C@@H](CN(C)S(=O)(=O)c2ccc(OC)cc2)[C@@H](C)CN([C@@H](C)CO)C3=O)cc1`, with “inactive”; and `C[C@@H]1CCCCO[C@@H](CN(C)CC2CC2)[C@H](C)CN([C@@H](C)CO)C(=O)c2cc(NC(=O)CCC(F)(F)F)ccc2O1`, with “inactive”; and `C[C@@H]1CN([C@H](C)CO)C(=O)c2cc(NC(=O)Nc3ccccc3)ccc2O[C@@H]1CN(C)Cc1ccc(Cl)c(Cl)c1`, with “inactive”. Then `CCS(=O)(=O)N1CCc2ccc(N)cc2C1`, with “inactive”; and `CN(C)CC(=O)N1[C@H](CO)[C@@H](c2ccc(C3=CCCC3)cc2)C12CN(S(=O)(=O)Cc1ccccc1)C2`, with “inactive”; and `C[C@@H]1CN([C@H](C)CO)C(=O)c2cc(NS(=O)(=O)c3ccc(Cl)cc3)ccc2O[C@@H](C)CCCCO[C@@H]1CN(C)Cc1ccc(Cl)c(Cl)c1`, with “active”. Then `C[C@H]1CN([C@@H](C)CO)C(=O)c2cc(NC(=O)Nc3ccc4c(c3)OCO4)ccc2O[C@@H]1CN(C)Cc1ccc(Oc2ccccc2)cc1`, with “active”; and `Fc1ccccc1-c1nc2ccn(Cc3ccc(-c4ccc(C(F)(F)F)cc4C(F)(F)F)nn3)cc-2n1`, with “active”. On to `Cc1noc(C)c1NC(=O)Nc1ccc2c(c1)C(=O)N([C@H](C)CO)C[C@H](C)[C@H](CN(C)Cc1ccc3c(c1)OCO3)OCCCC[C@@H](C)O2`, for which the cytotoxicity call is “inactive”.

As to `CC(=O)N1CC(=O)N(c2cnn(C)c2)C[C@]12CCN(C(=O)c1cnc(C)cn1)C2`, the cytotoxicity call is “inactive”. In the case of `Cc1cccn2c(CN)cnc12`, the cytotoxicity call is “inactive”. As for `C[C@@H]1CN([C@@H](C)CO)C(=O)c2c(c3ccccc3n2C)-c2ccccc2CO[C@H]1CN(C)CC1CCCCC1`, the entry is “inactive”.
